Test results from PubChem BioAssay (NCI).
The panel holds about 79,000 compounds, 15% with a hit somewhere; the sample as a whole holds those more often. Values without a mark were called inactive. The source made the active and inactive calls. Cut-off read from the data, not from the text of the source: active = growth inhibition above about 70%; inactive = the rest.

Experiments:
[1] = NCI Yeast Anticancer Drug Screen. Data for the rad50 strain (AID 155);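 note: 0% = growth of vehicle-only cultures of the same strain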; details: S. cerevisiae rad50 strain growth inhibition, hits give high values
Outline: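 Readout: growth inhibition relative to vehicle-treated cultures. Compound exposure was carried out in a genetically defined yeast strain deficient in DNA damage repair.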

[2] = NCI Yeast Anticancer Drug Screen. Data for the mec2-1 strain (AID 157); details: S. cerevisiae mec2-1 strain, hits give high values
Outline: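 Compounds were applied to mec2-1 yeast cells. Their growth was then compared with that of vehicle-treated cultures to give growth inhibition.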

[3] = NCI Yeast Anticancer Drug Screen. Data for the sgs1 mgt1 strain (AID 161);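 note: 0% = growth of cultures given vehicle only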; details: S. cerevisiae sgs1 mgt1 strain, hits give high values
Outline: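 Yeast cells carrying a defined DNA-repair defect were exposed to test compounds. Growth inhibition was measured relative to vehicle-treated controls.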

[4] = NCI Yeast Anticancer Drug Screen. Data for the cln2 rad14 strain (AID 165);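 note: 0% = growth equal to vehicle treated cultures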; details: S. cerevisiae cln2 rad14 strain, hits give high values
Outline: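 Strain: cln2 rad14 yeast, altered in cell cycle control and DNA damage repair. Read-out: growth inhibition vs vehicle.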

[5] = NCI Yeast Anticancer Drug Screen. Data for the bub3 strain (AID 167); details: S. cerevisiae bub3 mutant strain, hits give high values
Outline: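 Readout: yeast growth inhibition, expressed relative to vehicle-only wells. The test organism is a mutant strain from a panel with lesions in DNA repair or checkpoint genes.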

[6] = NCI Yeast Anticancer Drug Screen. Data for the mlh1 rad18 strain (AID 175); details: S. cerevisiae mlh1 rad18 strain growth inhibition, hits give high values
Outline: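 A repair-deficient yeast strain is exposed to test compound, and growth is scored relative to vehicle-treated controls.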

[7] = at 5.0 µM (retest, dose inferred, filed as 0.5)
[8] = at 50.0 µM (retest, dose inferred, filed as 5.0)

Compound	growth inhibition [1, 7]	growth inhibition [1, 8]	growth inhibition ([1]; at 50.0 µM)	growth inhibition [2, 7]	growth inhibition [2, 8]	growth inhibition ([2]; at 50.0 µM)	growth inhibition [3, 7]	growth inhibition [3, 8]	growth inhibition ([3]; at 50.0 µM)	growth inhibition [4, 7]	growth inhibition [4, 8]	growth inhibition ([4]; at 50.0 µM)	growth inhibition [5, 7]	growth inhibition [5, 8]	growth inhibition ([5]; at 50.0 µM)	growth inhibition [6, 7]	growth inhibition [6, 8]	growth inhibition ([6]; at 50.0 µM)
Brc1ccc2[nH]c3nc4ccc5ccccc5c4nc3c2c1	2%	1%	-2.35%	3%	1%	20.8%	0%	0%	7.15%	6%	-1%	71% (active)	6%	0%	12.4%	6%	2%	-3.25%
COc1ccc(CN2COc3c(cc(C)c4cccnc34)C2)cc1	14%	92% (active)	65%	8%	93% (active)	47.5%	23%	92% (active)	64.1%	16%	93% (active)	39.9%	-3%	95% (active)	61.4%	20%	93% (active)	79.9% (active)
COC(=O)c1ccc(-c2ccccc2)cc1	-1%	83% (active)	82.3% (active)	1%	94% (active)	99.2% (active)	3%	82% (active)	98% (active)	-2%	55%	44.2%	10%	92% (active)	96% (active)	2%	86% (active)	96.8% (active)
COC(=O)c1cc2c(oc1=O)-c1ccccc1N(C=O)C2	-3%	-8%	0.3%	-9%	-11%	-8.75%	-13%	-11%	11.4%	-11%	-9%	-55.8%	-16%	-24%	-35.1%	0%	-21%	2.1%
CN1/C(=C/C=C/C(I)=C/C=C/C2=[N+](C)c3ccccc3C2(C)C)C(C)(C)c2ccccc21	1%	88% (active)	60.5%	8%	89% (active)	50.1%	-4%	92% (active)	80.6% (active)	8%	71% (active)	79.4% (active)	-2%	89% (active)	76.3% (active)	-1%	89% (active)	84.7% (active)
CC(N)C1C(C)CC2C3CC=C4CC(O)CCC4(C)C3CCC21C (configuration not stated)	50%	85% (active)	4.45%	35%	74% (active)	25.1%	83% (active)	-19%	74% (active)	49%	86% (active)	8.3%	52%	85% (active)	84.1% (active)	57%	86% (active)	53.2%
COc1ccc2c(N3CCN(C(=O)C(Cl)(Cl)Cl)CC3)cc(C)nc2c1	2%	4%	2.05%	1%	0%	0.2%	1%	0%	-24.6%	0%	0%	-2.9%	0%	7%	-0.5%	3%	4%	2.75%
Clc1ccc2nc3ccccc3nc2c1	-31%	96% (active)	94.7% (active)	26%	67%	86.8% (active)	-5%	81% (active)	79.6% (active)	-9%	79% (active)	80.7% (active)	21%	78% (active)	92.3% (active)	-4%	94% (active)	93.8% (active)
CCC(c1ccc(O)cc1)C(CC)c1ccc(O)c(CN(C)C)c1 (configuration not stated)	1%	76% (active)	66.8%	0%	74% (active)	45.5%	-6%	98% (active)	74.2% (active)	-3%	83% (active)	42.6%	-1%	83% (active)	36.5%	2%	96% (active)	65.3%
